# In the library only some 3.6% were active in any assay of this set; here they are far more common.
# BoNT-F LC inh: blocks Botulinum neurotoxin F light chain protease. inhibition, % at 10 µM. 360,000 compounds, 0.22% hits. AID 588497. Multiplex microsphere protease cleavage assay, flow cytometry; in the data active means inhibition above about 35%, passing the limit was not always enough; inconclusive means no clear call, values can overlap the other calls
# Anthrax LF inh2: inhibitors of Bacillus anthracis lethal factor protease; multiplex microsphere protease cleavage assay, LF; inhibition, % at 10 µM; 360,000 compounds, 0.12% hits; AID 588501
# MazF activator: increases E. coli MazEF RNase cleavage of RNA; 350,000 compounds, 0.32% hits; P0AE70; FAM/BHQ RNA-DNA oligo cleavage fluorescence, 5 h; activation, % at 20 µM; in the data active means activation above about 50%
# Target sequence (P0AE70 whole entry, looked up): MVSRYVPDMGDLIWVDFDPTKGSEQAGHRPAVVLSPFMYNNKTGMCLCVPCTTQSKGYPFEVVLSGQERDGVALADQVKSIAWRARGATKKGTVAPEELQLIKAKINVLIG
# Autofluor counter: counter-screen for toxin protease inhibitors: compound fluorescence; AID 624483; compound autofluorescence counterscreen, microsphere flow cytometry; active compounds read high; fluorescence intensity (test concentration not listed); 360,000 compounds, 3.1% hits; in the data active means fluorescence intensity above about 16000; inconclusive means no clear call, values can overlap the other calls
# BoNT-A LC inh2: blocks Botulinum neurotoxin A light chain protease | multiplex microsphere protease substrate cleavage, flow cytometry | inhibition, % at 10 µM | 360,000 compounds, 0.17% hits | AID 588499
# A number is an active result; – = inactive; ? = inconclusive; · = no result shown. Unless noted, no stated cut-off is given here; in the data, active means inhibition above about 30%; inconclusive means no clear call, values can overlap the other calls; inactive means below that.
SMILES,BoNT-F LC inh,Anthrax LF inh2,MazF activator,Autofluor counter,BoNT-A LC inh2
O=c1cc(-c2ccccc2)nc(SCc2ccc(F)cc2)[nH]1,–,–,–,–,–
CC(C)C(=O)Nc1ccc(Cc2ccc(NC(=O)C(C)C)c(O)c2)cc1O,–,–,–,16658,–
Cc1ccc(CNCCC2=CCCCC2)cc1,–,–,–,16821,?
CCOc1cc(CNCC2CCCN2CC)cc(Cl)c1OC (centres undefined),–,–,–,–,–
Cc1onc(-c2ccccc2)c1C(=O)OCC(=O)NC(C)c1ccc(Cl)cc1 (centres undefined),–,–,–,–,–
COc1ccc(-c2ccnc3nc(Sc4ncc(C(F)(F)F)cc4Cl)nn23)cc1,–,–,–,20277,–
Cc1cc2oc(C(=O)N(Cc3ccccc3)C3CCS(=O)(=O)C3)cc(=O)c2cc1Cl (centres undefined),–,–,–,19953,–
Cc1ccc(S(=O)(=O)N2CCCCC2)cc1C(=O)NCCC1=CCCCC1,?,–,–,–,–
Cc1ccc(-c2cc(NC(=O)CSc3n[nH]c(N)n3)n(-c3ccccc3)n2)cc1,–,–,–,–,–
COC(=O)CC(NS(=O)(=O)c1cccs1)c1ccc2c(c1)OCO2 (centres undefined),–,–,–,–,–
O=C(NCc1ccccc1)C(Cc1ccccc1)N1C(=O)C2C3CCC(C3)C2C1=O (centres undefined),–,–,–,16697,–
COc1ccc(C2CC(=O)CC(=O)C2n2cncn2)cc1 (centres undefined),–,–,–,21795,–
C#CCOc1nc(C)cc(C)c1S(=O)(=O)c1ccccc1C,–,–,–,–,–
COc1cc(/C=C2/SC(=S)N(Cc3ccccc3)C2=O)ccc1O,–,–,–,–,30
O=C1CCC(OCc2ccccc2)CCN1[C@H](CSc1ccccc1)Cc1ccccc1 (some centres undefined),–,–,·,–,–
NC(=O)CSc1nnc(-c2ccc(O)cc2)n1Cc1ccco1,–,–,–,–,–
Cc1cc(C)c2nc(NC(=O)CN3C(=O)NC4(CCCC4)C3=O)sc2c1,–,–,–,?,–
O=C(Nc1ccc(Cl)cc1)C1Cc2c(-c3cccc(F)c3)ccnc2O1 (centres undefined),–,–,·,–,–
O=C(CN1CCCCCC1)NCc1ccccc1,–,–,–,–,–
CCOc1ccc(-c2c[n+](=O)c3c(n2[O-])CCCC3)c(OCC)c1,–,–,–,19889,–
CC(OC(=O)CN1C(=O)NC2(CCCC2)C1=O)C(=O)c1ccccc1 (centres undefined),–,–,–,?,–
O=C(NCCC1CCCCN1S(=O)(=O)c1ccc(F)cc1)C(=O)NCc1cccnc1 (centres undefined),–,?,–,?,–
O=C(/C=C/c1ccc(-c2ccccc2[N+](=O)[O-])o1)c1ccc(Br)cc1,–,–,–,21485,?
O=C(CCCn1c(SCC(=O)c2ccc(F)cc2)nc2ccccc2c1=O)NCc1ccccc1,–,–,–,–,–
CC(=O)c1c(C)[nH]c(C(=O)COC(=O)c2c(-c3ccccc3)noc2C)c1C,–,–,–,–,–
SMILES,BoNT-F LC inh,Anthrax LF inh2,MazF activator,Autofluor counter,BoNT-A LC inh2
COc1ccc(CNC(=O)c2cn(Cc3ccccc3F)c(=O)s2)cc1,–,–,·,–,–
COCCNC(=O)c1ccc2c(=O)n(Cc3ccco3)c(SCC(=O)NC3CCCC3)nc2c1,–,–,–,21828,–
Cc1ccc(C2CN(C)C3(C(=O)Nc4ccccc43)C23COc2ccccc2C3=O)cc1 (centres undefined),–,–,–,–,–
CCN(CC)c1ccc(/C=N/c2sc3c(c2C#N)C2CCN3CC2)c(O)c1,–,–,–,22519,–
Cc1nnc(-c2cccc(Br)c2)c2cn(-c3cccc(Br)c3)nc12,–,–,–,34824,–
CCC(=O)N1CCN(c2ccc(Cl)cc2NC(=O)c2ccc(Br)o2)CC1,–,–,–,22198,–
CC(=O)c1cccc(NC(=S)NC(=O)CC(C)(C)C)c1,–,–,–,25347,–
COc1cc(/C=C/C(=O)NC(C)CCc2ccccc2)cc(OC)c1OC (centres undefined),–,–,–,–,–
Cc1cc(-c2csc(NC(=O)c3cc4ccccc4o3)n2)c(C)n1C,–,–,–,23885,–
CCCc1cc(=O)[nH]c(SCC(=O)N2CCCc3ccccc32)n1,–,–,–,–,–
CN1CCCC(OC(=O)c2cccc(Br)c2)C1 (centres undefined),?,–,–,–,–
COc1ccccc1NC(=O)c1cccs1,–,–,–,16647,–

# Screens from PubChem.
